This passage reports growth results from PubChem BioAssay (NCI).

This is part of a sample that, as a whole, favours compounds with a hit. Of some 83,000 tested, about 20% had one in any assay.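 Single-dose data. Exposure time 48 hours. Values below 10 considered active.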 Unmarked numbers belong to inactive results. Activity calls are given as the source filed them.

What all share (experiment): NCI-60 one-dose screen, 48 h (100 = growth as untreated, 0 = no growth, -100 = all killed)
For one assay, the system named is NCI-H23 lung. The settings on record: 10 µM unless noted.
The test system of another assay is NCI-H322M lung. The settings on record: 10 µM unless noted.
A further assay concerns HOP-62 NSCLC. Particulars: 10 µM unless noted.
The next assay concerns NCI-H460 lung. The settings on record: 10 µM unless noted.
The next assay concerns HOP-92 NSCLC. The settings on record: 10 µM unless noted.
For a further assay, the system named is A549/ATCC NSCLC. Particulars: 10 µM unless noted.
The test system of another assay is 786-0 renal. Particulars: 10 µM unless noted.
Another assay concerns COLO 205 colon. Particulars: 10 µM unless noted.
The subject of the next assay is NCI-H522 lung. The settings on record: 10 µM.

For `O=C1C(OCCOc2ccccc2)=C(OCCOc2ccccc2)C(=O)c2ccccc21`, the growth in the assay on NCI-H23 lung was 16.3%; in the assay on NCI-H322M lung, 60.3%; in the assay with HOP-62 NSCLC, 56.4%; in the assay with NCI-H460 lung, -26% (active); in the assay on HOP-92 NSCLC, 102%; with A549/ATCC NSCLC it was 17.4%. For the same molecule, the values for the growth in the assay with 786-0 renal and in the assay with COLO 205 colon were 100% and 102%, respectively.
Regarding `Cc1c(C(=O)Nc2nc(-c3ccccc3)cs2)nnn1-c1cccc2ccccc12`, the growth in the assay with NCI-H23 lung is 33% [50 µM]; in the assay with NCI-H322M lung, 84.6% [50 µM]; in the assay with HOP-62 NSCLC it was 87.9% [50 µM]; in the assay with NCI-H460 lung, 56.4% [50 µM]; with HOP-92 NSCLC, 70.7% [50 µM]; in the assay on A549/ATCC NSCLC, 43.9% [50 µM]. The growth is 79.8% [50 µM] in the assay with 786-0 renal and 69.1% [50 µM] in the assay with COLO 205 colon.
Turning to `COC(=O)c1c2c(c(C)[n+]([O-])c1C)C(=O)C(NCc1ccc(O)cc1)=CC2=O`, the growth was -57.4% (active) in the assay on NCI-H23 lung; 0.623% (active) in the assay on NCI-H322M lung; -7.28% (active) in the assay with HOP-62 NSCLC; -3.38% (active) in the assay with NCI-H460 lung; 34% in the assay with HOP-92 NSCLC; -33.2% (active) with NCI-H522 lung. Moreover, the growth was 4.46% (active) with A549/ATCC NSCLC and 7.96% (active) with 786-0 renal.
Take `CC(=O)Nc1ccccc1-c1n[nH]c(=O)[nH]c1=O`: the growth in the assay on NCI-H23 lung is 102%; in the assay with NCI-H322M lung it was 105%; in the assay with HOP-62 NSCLC, 97.6%; in the assay on NCI-H460 lung, 104%; in the assay with HOP-92 NSCLC, -10.8% (active); in the assay with A549/ATCC NSCLC, 116%. Also, the values for the growth in the assay on 786-0 renal and with COLO 205 colon were 98.4% and 115%, respectively.
In the case of `COc1ccc(/C=N\N2CCOCC2)cc1OC1CCCC1`, the growth with NCI-H23 lung is 99%; in the assay on NCI-H322M lung it was 107%; in the assay with HOP-62 NSCLC, 97%; in the assay on NCI-H460 lung it was 105%; in the assay on HOP-92 NSCLC, 93.1%; with NCI-H522 lung, 95.6%. For the same molecule, the figures for the growth with A549/ATCC NSCLC and in the assay on 786-0 renal were 99.8% and 93.6%, respectively.
As for `N#Cc1c(-c2cccc(F)c2)cc(-c2ccc(Br)s2)[nH]c1=O`, the growth in the assay on NCI-H23 lung was 84.9%; in the assay with NCI-H322M lung it was 87.9%; in the assay with HOP-62 NSCLC, 72.2%; in the assay on NCI-H460 lung it was 38.6%; with HOP-92 NSCLC it was 42.6%; with NCI-H522 lung, 35.7%. The growth was 59.4% with A549/ATCC NSCLC and 96.3% in the assay with 786-0 renal.
Turning to `Cc1ccccc1-n1nnc(C(=O)Nc2nc(-c3ccccc3)c(-c3ccccc3)s2)c1C`, the growth with NCI-H23 lung was 76.3% [50 µM]; in the assay on NCI-H322M lung, 84.4% [50 µM]; with HOP-62 NSCLC, 84.8% [50 µM]; in the assay on NCI-H460 lung, 73.2% [50 µM]; in the assay on HOP-92 NSCLC, 62.3% [50 µM]; in the assay with A549/ATCC NSCLC, 65.4% [50 µM]. The figures for the growth with 786-0 renal and in the assay with COLO 205 colon were 87.4% [50 µM] and 92.8% [50 µM], respectively.
As to `c1ccc2cc(Cn3c(-c4ccc5ccccc5c4)[n+](Cc4ccc5ccccc5c4)c4ccccc43)ccc2c1`, the growth is -56.2% (active) in the assay with NCI-H23 lung; -7.14% (active) with NCI-H322M lung; -66.8% (active) with HOP-62 NSCLC; -81.7% (active) with NCI-H460 lung; -60.3% (active) in the assay with HOP-92 NSCLC; -65.3% (active) in the assay with A549/ATCC NSCLC. Further, the growth in the assay with 786-0 renal is -95.1% (active); in the assay with COLO 205 colon it was -69.5% (active).
Take `O=C1/C(=C/c2ccc([N+](=O)[O-])cc2)Oc2ccc(O)cc21`: the growth with NCI-H23 lung is 75.8%; in the assay with NCI-H322M lung it was 106%; with HOP-62 NSCLC it was 50.6%; in the assay with NCI-H460 lung, 40.9%; in the assay with HOP-92 NSCLC, 93.7%; with NCI-H522 lung it was 75.4%. Also, the growth is 70.8% with A549/ATCC NSCLC and 96% in the assay with 786-0 renal.
Consider `O=c1[nH]c(=O)n(Cc2ccc(F)cc2)cc1F`, for which the growth is 105% [50 µM] in the assay on NCI-H23 lung; 107% [50 µM] with NCI-H322M lung; 109% [50 µM] in the assay with HOP-62 NSCLC; 108% [50 µM] in the assay with NCI-H460 lung; 108% [50 µM] in the assay with HOP-92 NSCLC; 96% [50 µM] with A549/ATCC NSCLC. Also, the growth in the assay on 786-0 renal was 105% [50 µM]; in the assay on COLO 205 colon, 115% [50 µM].
Consider `CC(=O)OC[C@]1(C)C=C2C(=O)[C@](C)(O)C3(CC3)C(C)=C2[C@H]1OC(C)=O`, for which the growth in the assay with NCI-H23 lung is 75%; in the assay on NCI-H322M lung, 98.5%; in the assay with HOP-62 NSCLC, 53.7%; with NCI-H460 lung it was 95.1%; in the assay on HOP-92 NSCLC it was 122%; with NCI-H522 lung, 71.1%. The growth was 100% with A549/ATCC NSCLC and 87.8% in the assay on 786-0 renal.
`O=c1oc2ccccc2cc1-c1csc(N=Nc2c(O)[nH]c3ccc(Cl)cc23)n1`: the growth is 101% in the assay with NCI-H23 lung; 105% in the assay on NCI-H322M lung; 117% with HOP-62 NSCLC; 99.9% in the assay with NCI-H460 lung; 114% with HOP-92 NSCLC; 98.4% in the assay with NCI-H522 lung. Further, the growth is 89.6% in the assay on A549/ATCC NSCLC and 105% with 786-0 renal.
For `COc1ccc(-c2c(-c3cc4c(c(OC)c3OC)OCO4)noc2N)cc1`, the growth with NCI-H23 lung was 42.5%; in the assay with NCI-H322M lung, 54.2%; in the assay with HOP-62 NSCLC it was 35.7%; with NCI-H460 lung, 13.2%; in the assay with HOP-92 NSCLC, 15.3%; in the assay on A549/ATCC NSCLC, 24.1%. Moreover, the growth with 786-0 renal is 38.4%; with COLO 205 colon, -2.51% (active).
Take `CC(C)(C)[Si](C)(C)OC1[C@@H](O[Si](C)(C)C(C)(C)C)[C@@H](CNC(=O)NC(=O)C(F)(F)F)O[C@H]1n1cnc2c(NC(=O)Nc3ccccc3)ncnc21` (stereo partly drawn): the growth with NCI-H23 lung is 86.4%; in the assay on NCI-H322M lung, 97.6%; with HOP-62 NSCLC, 93%; with NCI-H460 lung, 36.1%; in the assay with HOP-92 NSCLC, -11.4% (active); in the assay on A549/ATCC NSCLC, 51.4%. Further, the growth in the assay on 786-0 renal is 83.1%; in the assay with COLO 205 colon, 91.9%.
Consider `COC(=O)c1c2c(c(C)[n+]([O-])c1C)C(=O)C=C(NCc1cccc(Cl)c1)C2=O`, for which the growth was -63% (active) with NCI-H23 lung; -18.3% (active) in the assay on NCI-H322M lung; -19.8% (active) with HOP-62 NSCLC; -3.61% (active) in the assay on NCI-H460 lung; -32.2% (active) in the assay on HOP-92 NSCLC; -63.5% (active) with NCI-H522 lung. The growth with A549/ATCC NSCLC is -49.5% (active); with 786-0 renal, 6.87% (active).
For the molecule `COc1cc(Cn2cc(F)c(=O)[nH]c2=O)cc(OC)c1`, the growth in the assay on NCI-H23 lung is 103% [50 µM]; in the assay on NCI-H322M lung, 99% [50 µM]; with HOP-62 NSCLC, 88.2% [50 µM]; in the assay on NCI-H460 lung it was 103% [50 µM]; in the assay on HOP-92 NSCLC, 101% [50 µM]; in the assay with A549/ATCC NSCLC, 102% [50 µM]. The growth is 97.5% [50 µM] with 786-0 renal and 117% [50 µM] with COLO 205 colon.
